Hits are enriched below; roughly 6.1% of the tested compounds scored in any of these assays.
DRD3 antagonist: qHTS of D3 Dopamine Receptor Antagonist: qHTS; 360,000 tested, 2.5% active; D3R cells, DiscoveRx beta-arrestin luminescence, antagonist mode; hits give low values; max response, negative = inhibition, %; in the data active means max response below about -50%; inconclusive means no clear call, values can overlap the other calls; further: on the % scale 0 is the no-effect control and ±100 the full control effect
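Cells expressing the human receptor were seeded at 1500 cells/well, incubated overnight at 37 degrees C in 5% CO2, then exposed to library compounds with dopamine controls for 90 minutes at 37 degrees C before luminescent detection.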
D1 ag: Allosteric Agonists of the Human D1 Dopamine Receptor: qHTS; D(1A) dopamine receptor (Homo sapiens), P21728; AID 504660, 2011; 360,000 tested, 1% active; activation, % at 2 µM; HEK293 T-REx D1 cells, calcium flux, agonist mode; in the data active means activation above about 30%; further: 0% is about no effect
Target sequence (P21728 whole entry, looked up): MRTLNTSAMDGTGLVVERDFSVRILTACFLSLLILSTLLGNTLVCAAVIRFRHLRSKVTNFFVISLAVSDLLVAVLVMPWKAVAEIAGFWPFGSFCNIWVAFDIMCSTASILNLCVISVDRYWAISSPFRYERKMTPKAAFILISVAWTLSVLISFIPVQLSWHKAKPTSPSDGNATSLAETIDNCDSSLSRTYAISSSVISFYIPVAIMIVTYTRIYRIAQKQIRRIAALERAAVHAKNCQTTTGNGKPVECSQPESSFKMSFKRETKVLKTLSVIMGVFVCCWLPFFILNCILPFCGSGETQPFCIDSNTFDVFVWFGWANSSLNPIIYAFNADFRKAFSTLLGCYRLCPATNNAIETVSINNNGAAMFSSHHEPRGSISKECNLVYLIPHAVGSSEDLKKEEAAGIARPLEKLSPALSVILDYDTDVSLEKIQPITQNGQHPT
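Tetracycline-induced HEK293 TREx D1 cells, force-coupled to calcium signalling, were dye-loaded with a no-wash calcium kit. Compound was pin-added after a 10 s baseline. Fluorescence was read kinetically at 1 cycle/s for 180 s, with calcium rises flagged as agonism.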
D1 PAM: Potentiators of Human D1 Dopamine Receptor: qHTS. HEK293 TREx D1 cells, calcium flux, dopamine EC20 potentiation. potentiation, % at 10 µM. 360,000 tested, 0.036% active. D(1A) dopamine receptor (Homo sapiens), P21728; in the data active means potentiation above about 30%; further: 0% is about no effect
D1 antagonist: Antagonist of Human D 1 Dopamine Receptor: qHTS; D(1A) dopamine receptor (Homo sapiens), P21728; HEK293 TREx D1 cells, calcium flux, dopamine EC80; hits give low values; activity change, negative = inhibition, % at 10 µM; 360,000 tested, 3.2% active; AID 504652, 2011; in the data active means activity change below about -30%; further: on the % scale 0 is the no-effect control and ±100 the full control effect
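Calcium flux readout: force-coupled, inducible Hek293 Trex D1 line, cells induced overnight at 30 C with tetracycline, dye-loaded 30–90 min at RT. Antagonism scored against EC80 dopamine challenge given 180 s after compound.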
D3 ag: qHTS of D3 Dopamine Receptor Agonist: qHTS | D(3) dopamine receptor (Homo sapiens), P35462 | D3R DiscoveRx beta-arrestin cells, luminescence, 90 min | max activation, % | 410,000 tested, 0.58% active; in the data active means max activation above about 30%; further: 0% is about no effect
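Agonist-mode cell screen: cells plated at 1500/well and incubated overnight at 37 °C, then exposed to library compounds for 90 min at 37 °C. Detection reagent was added for 30–60 min at room temperature, and luminescence was read.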
* marks the source's active call; other numbers are inactive results; ? = inconclusive; . = not tested or not shown.

SMILES	DRD3 antagonist	D1 ag	D1 PAM	D1 antagonist	D3 ag
O=C(CSc1nc2[nH]ncc2c(=O)[nH]1)NCc1ccccc1	-59.5*	0.5	-9.3	19.1	-5.3
COc1ccc(-n2nnnc2C(c2ccnc3ccccc23)N2CCN(C/C=C/c3ccccc3)CC2)cc1 (centres undefined)	-54.2*	.	.	.	-14.0
Cc1nc2sc3c(=O)[nH]nnc3c2c(C)c1Br	3.1	3.5	-0.8	-5.1	-0.6
Cc1noc(C)c1C(=O)Nc1sc2c(c1C(N)=O)CCC2	2.2	14.0	2.2	-11.8	8.8
CCCCn1nnnc1C(c1cc2ccccc2o1)N(CCC#N)Cc1ccccc1 (centres undefined)	-52.7*	.	.	.	-11.7
COc1cccc(CN(C)C(=O)c2ccc(C)c(S(=O)(=O)N3CCCCC3)c2)c1	-0.8	1.8	-9.2	-35.7*	-5.0
CCOC(=O)c1c(/N=C/c2cc(OC)cc([N+](=O)[O-])c2O)sc(C)c1C	-71.0*	1.4	-6.5	-10.4	-15.6
CN(C)c1cccc(NC(=O)C2Cc3c(-c4ccccc4Oc4ccccc4)ccnc3O2)c1 (centres undefined)	-5.2	.	.	.	2.5
CC1CCN(S(=O)(=O)c2nnc(NC(=O)c3ccccc3Br)s2)CC1	-15.6	4.2	2.5	-6.9	1.1
CC(C)CCn1c(=O)c2cccnc2n(CC(=O)Nc2ccccc2)c1=O	.	-0.5	-4.0	-2.2	-2.5
Cc1ccc(S(=O)(=O)Cn2nnnc2C(C(C)C)N2CCN(C(=O)c3ccco3)CC2)cc1 (centres undefined)	-56.3*	.	.	.	-3.0
CN1CCC(OC(=O)COc2ccc(F)cc2)CC1	8.6	9.3	-2.4	-2.8	18.3
COc1cc(CNc2ccc(CNc3ncn[nH]3)cc2)ccc1OCc1ccccc1	-6.0	-0.4	23.6	-6.6	0.0
COc1ccc(C2C(C(=O)c3ccc(C)o3)=C(O)C(=O)N2c2cc(C)on2)cc1OC (centres undefined)	19.0	4.3	-7.5	-7.6	-6.3
Cc1ccc(SC(C)C(=O)NCc2ccncc2)cc1 (centres undefined)	-59.1*	2.0	8.3	-21.3	-7.2
Cc1ccccc1OCC(=O)NNC(=O)Cc1ccc(S(=O)(=O)N2CCOCC2)s1	9.2	-1.0	-4.8	-38.3*	5.2
COc1ccc(Cc2nc3ccc(C(=O)N(C)CCCN4CCOCC4)cc3o2)cc1	18.6	3.7	-3.0	-49.5*	-4.5
Cc1cc(C)c(C)c(OCCOCCNCc2ccccc2)c1	-12.9	32.7*	-2.9	-4.2	-5.1
CC(=O)Nc1ccc(/C=C(\C#N)C(=O)NCc2ccccc2)cc1	-21.1	0.4	-1.7	-7.3	-1.7
Cc1cccc(Nc2ccc(S(=O)(=O)N3CCOCC3)cc2[N+](=O)[O-])c1	-15.3	3.1	.	-25.5	-7.2
O=C(O)c1ccc(N2C(=O)CSC2=S)cc1	-4.4	.	.	.	8.4
CC1(C)N=C(c2ccccc2)C(=O)N1	13.8	1.7	-0.1	-7.2	9.5
COCCn1nnnc1C(c1cccc(OC)c1OC)N1CCN(C(=O)c2ccco2)CC1 (centres undefined)	6.0	1.0	-3.5	27.8	4.0
COc1ccc(NC(=O)c2ccc3c(=O)n4nc(Nc5cc(C)ccc5C)sc4nc3c2)cc1	.	2.6	7.2	-3.7	4.6
CCCCN(CC)CCNc1c(NC2CCN(C(=O)OCC)CC2)c(=O)c1=O	7.8	1.7	.	-62.6*	-0.4
Cc1ccccc1Cn1c(C(=O)O)c(CNCc2cccc(F)c2)c2ccccc21	.	-1.8	12.7	2.9	-23.8
CCC(C(=O)NC1CCCC1)n1c(C2CCCC2)nc2ccccc21 (centres undefined)	15.3	.	.	.	0.0
O=[N+]([O-])c1cc(Br)cc(/C=N/n2cnnc2)c1O	?	6.3	1.2	4.5	-10.6
CCN(CC)C(=O)c1nc[nH]c1C(=O)O[C@@H](C)c1ccccc1	-12.3	.	.	.	2.1

Source: PubChem BioAssay
